Experimental data from PubChem BioAssay (NCI).
This is part of a sample that, as a whole, favours compounds with a hit. Of some 79,000 tested, about 15% had one in any assay. Active and inactive are the calls of the source. Rule as the data show it: active = growth inhibition above about 70%; inactive = the rest.

Key:
[1] = NCI Yeast Anticancer Drug Screen. Data for the wt1 strain (AID 149);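 also: 0% = growth of vehicle-treated wt1 cultures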; settings: S. cerevisiae wt1 strain (SPY 50644) growth inhibition, stronger effect = higher value
Outline: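 Measured: growth of wt1 yeast under compound versus vehicle treatment, reported as inhibition.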

[2] = NCI Yeast Anticancer Drug Screen. Data for the rad50EPP+ strain (AID 151);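 also: 0% = growth of vehicle-treated control cultures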; settings: S. cerevisiae rad50 mutant strain, stronger effect = higher value
Outline: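 Read-out is yeast growth inhibition relative to vehicle; cells used were the rad50EPP+ strain.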

[3] = NCI Yeast Anticancer Drug Screen. Data for the mgt1 strain (AID 153); settings: S. cerevisiae mgt1 mutant growth inhibition, stronger effect = higher value
Outline: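 Measured: inhibition of mgt1 yeast growth by compound, normalized to vehicle-treated cultures.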

[4] = NCI Yeast Anticancer Drug Screen. Data for the rad50 strain (AID 155);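 also: 0% = growth of vehicle-only cultures of the same strain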; settings: S. cerevisiae rad50 strain growth inhibition, stronger effect = higher value
Outline: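 Growth of the mutant yeast was measured after compound exposure and referenced to vehicle-treated cultures.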

[5] = NCI Yeast Anticancer Drug Screen. Data for the mec2-1 strain (AID 157); settings: S. cerevisiae mec2-1 strain, stronger effect = higher value
Outline: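 Using mec2-1 yeast: add compound, measure growth, express inhibition versus vehicle-treated cultures.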

[6] = NCI Yeast Anticancer Drug Screen. Data for the rad14 strain (AID 159);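 also: 0% = growth of vehicle-treated control cultures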; settings: S. cerevisiae rad14 strain growth inhibition, stronger effect = higher value
Outline: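 Here, inhibition of yeast growth was measured after compound exposure, using a strain with a genetic defect in DNA damage repair and vehicle-treated cultures as the reference.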

[7] = NCI Yeast Anticancer Drug Screen. Data for the sgs1 mgt1 strain (AID 161);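 also: 0% = growth of cultures given vehicle only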; settings: S. cerevisiae sgs1 mgt1 strain, stronger effect = higher value
Outline: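 This yeast growth screen uses a strain with defined DNA-repair lesions; compound-treated growth is compared with vehicle-treated growth.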

[8] = NCI Yeast Anticancer Drug Screen. Data for the CLN2oe strain (AID 163);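 also: 0% = growth of vehicle-only control cultures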; settings: S. cerevisiae CLN2oe strain, stronger effect = higher value
Outline: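 Whole-cell yeast growth assay. A strain engineered for altered cell-cycle control received compound, and inhibition relative to vehicle-treated cultures was recorded.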

[9] = NCI Yeast Anticancer Drug Screen. Data for the cln2 rad14 strain (AID 165);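 also: 0% = growth equal to vehicle treated cultures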; settings: S. cerevisiae cln2 rad14 strain, stronger effect = higher value
Outline: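 Yeast strain cln2 rad14, bearing defects in cell cycle control and DNA repair, serves as the test system; values reflect growth inhibition compared with vehicle.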

[10] = NCI Yeast Anticancer Drug Screen. Data for the bub3 strain (AID 167); settings: S. cerevisiae bub3 mutant strain, stronger effect = higher value
Outline: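 Whole-cell yeast assay. The mutant strain was incubated with compounds, and growth inhibition was determined by comparison with vehicle-treated cells.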

[11] = NCI Yeast Anticancer Drug Screen. Data for the mlh1 strain (AID 171);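 also: 0% = growth of vehicle-treated control cultures of the same strain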; settings: S. cerevisiae mlh1 strain growth inhibition, stronger effect = higher value
Outline: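 A yeast strain with a defined genetic lesion serves as the test organism. Cultures receive compound or vehicle, and growth is measured.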

[12] = NCI Yeast Anticancer Drug Screen. Data for the sgs1 strain (AID 173);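 also: 0% = growth of vehicle-only control cultures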; settings: S. cerevisiae sgs1 mutant, stronger effect = higher value
Outline: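 A genetically defined yeast mutant is incubated with the test compound, and its growth is compared to that of the same strain given vehicle.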

[13] = NCI Yeast Anticancer Drug Screen. Data for the mlh1 rad18 strain (AID 175); settings: S. cerevisiae mlh1 rad18 strain growth inhibition, stronger effect = higher value
Outline: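 Steps: expose repair-defective yeast to compound; measure growth; express inhibition against vehicle-treated controls.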

[14] = NCI Yeast Anticancer Drug Screen. Data for the rad18 strain (AID 177); settings: S. cerevisiae rad18 mutant growth inhibition, stronger effect = higher value
Outline: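 Measured value is growth inhibition of a yeast strain bearing a DNA repair alteration, referenced to vehicle-treated cells.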

[15] = NCI Yeast Anticancer Drug Screen. Data for the wt2 strain (AID 169);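 also: 0% = growth of vehicle-treated yeast cultures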; settings: S. cerevisiae wt2 strain growth inhibition, stronger effect = higher value
Outline: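 Treated yeast vs. vehicle-treated yeast: growth inhibition determined.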

[16] = at 5.0 µM (retest, dose inferred, filed as 0.5)
[17] = at 50.0 µM (retest, dose inferred, filed as 5.0)

Measured: growth inhibition

O=C1C(Br)=CC(Br)(Br)C=C1Br
active: [1]; at 33.0 µM 97% | [1]; at 100.0 µM 99% | [2]; at 11.0 µM 70% | [2]; at 33.0 µM 98% | [2]; at 100.0 µM 98% | [3]; at 33.0 µM 98% | [3]; at 100.0 µM 99% | [4]; [16] 99% | [4]; at 33.0 µM 95% | [4]; [17] 99% | [4]; at 50.0 µM 90.8% | [4]; at 100.0 µM 98% | [5]; [16] 100% | [5]; at 33.0 µM 99% | [5]; [17] 97% | [5]; at 50.0 µM 93.5% | [5]; at 100.0 µM 99% | [6]; at 33.0 µM 95% | [6]; at 100.0 µM 98% | [7]; [17] 100% | [7]; at 50.0 µM 93.7% | [8]; at 33.0 µM 98% | [8]; at 100.0 µM 99% | [9]; [17] 100% | [9]; at 50.0 µM 92.5% | [10]; at 33.0 µM 96% | [10]; [17] 99% | [10]; at 50.0 µM 92% | [10]; at 100.0 µM 98% | [11]; at 33.0 µM 96% | [11]; at 100.0 µM 98% | [12]; at 33.0 µM 96% | [12]; at 100.0 µM 98% | [13]; [16] 100% | [13]; [17] 100% | [13]; at 50.0 µM 90.6% | [14]; at 33.0 µM 95% | [14]; at 100.0 µM 98%
inactive: [1]; at 1.2 µM 6% | [1]; at 3.7 µM 9% | [1]; at 11.0 µM 47% | [2]; at 1.2 µM 24% | [2]; at 3.7 µM 31% | [3]; at 1.2 µM 9% | [3]; at 3.7 µM 1% | [3]; at 11.0 µM 58% | [4]; at 1.2 µM 0% | [4]; at 3.7 µM -3% | [4]; at 11.0 µM 30% | [5]; at 1.2 µM 6% | [5]; at 3.7 µM 28% | [5]; at 11.0 µM 51% | [6]; at 1.2 µM -32% | [6]; at 3.7 µM -10% | [6]; at 11.0 µM 28% | [7]; [16] -27% | [8]; at 1.2 µM 24% | [8]; at 3.7 µM 18% | [8]; at 11.0 µM 34% | [9]; [16] 56% | [10]; at 1.2 µM -8% | [10]; at 3.7 µM -16% | [10]; [16] 21% | [10]; at 11.0 µM 7% | [11]; at 1.2 µM -8% | [11]; at 3.7 µM -10% | [11]; at 11.0 µM 46% | [12]; at 1.2 µM 2% | [12]; at 3.7 µM 5% | [12]; at 11.0 µM 59% | [14]; at 1.2 µM -4% | [14]; at 3.7 µM -13% | [14]; at 11.0 µM 26%

O=C(CCCN1CCC2(CC1)OC(=O)N(c1ccccc1)C2=O)c1ccccc1
active: [3]; at 100.0 µM 74% | [4]; at 50.0 µM 83.9% | [6]; at 11.0 µM 74% | [6]; at 33.0 µM 79% | [6]; at 100.0 µM 90% | [8]; at 11.0 µM 72% | [8]; at 33.0 µM 71% | [8]; at 100.0 µM 76% | [9]; [17] 85% | [10]; at 50.0 µM 79.4% | [12]; at 11.0 µM 71%
inactive: [1]; at 1.2 µM 43% | [1]; at 3.7 µM 45% | [1]; at 11.0 µM 53% | [1]; at 33.0 µM 52% | [1]; at 100.0 µM 63% | [2]; at 1.2 µM 44% | [2]; at 3.7 µM 29% | [2]; at 11.0 µM 33% | [2]; at 33.0 µM 26% | [2]; at 100.0 µM 26% | [3]; at 1.2 µM 29% | [3]; at 3.7 µM 44% | [3]; at 11.0 µM 56% | [3]; at 33.0 µM 65% | [4]; at 1.2 µM 31% | [4]; at 3.7 µM 50% | [4]; [16] 31% | [4]; at 11.0 µM 60% | [4]; at 33.0 µM 65% | [4]; [17] 64% | [4]; at 100.0 µM 67% | [5]; at 1.2 µM 44% | [5]; at 3.7 µM 45% | [5]; [16] 37% | [5]; at 11.0 µM 60% | [5]; at 33.0 µM 61% | [5]; [17] 60% | [5]; at 50.0 µM 47.2% | [5]; at 100.0 µM 59% | [6]; at 1.2 µM 53% | [6]; at 3.7 µM 63% | [8]; at 1.2 µM 45% | [8]; at 3.7 µM 63% | [9]; [16] 64% | [9]; at 50.0 µM 65% | [10]; at 1.2 µM 20% | [10]; at 3.7 µM 29% | [10]; [16] 53% | [10]; at 11.0 µM 35% | [10]; at 33.0 µM 38% | [10]; [17] 67% | [10]; at 100.0 µM 50% | [15]; at 1.2 µM 7% | [15]; at 3.7 µM 24% | [15]; at 11.0 µM 32% | [15]; at 33.0 µM 38% | [15]; at 100.0 µM 40% | [12]; at 1.2 µM 53% | [12]; at 3.7 µM 67%
